In PubChem BioAssay (Tox21):
Results filed as inconclusive are left out. Activity calls are given as the source filed them. Unless noted, calls follow the shape of the dose curve; as a rule, active = well fitted curve in the direction sought with a large enough effect in the repeat runs; inconclusive = weak or mixed curves; inactive = no such curve, though single readings can be large; an effect the other way counts as inactive or inconclusive.

Assays:
[1] = qHTS assay to identify small molecule agonists of the TGF-beta/Smad signaling pathway - cell viability counter screen (AID 1346829); also: top concentration of the series differs between compounds; nearly all actives have a fitted effect of over 45% in size
In short: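 HEK 293T SBE-bla line, 5 hr compound exposure at 37 C, multiplexed CellTiter-Glo viability read by luminescence.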

[2] = qHTS assay to identify small molecule agonists of the TGF-beta/Smad signaling pathway (AID 1346859; active = well fitted activation curve with a large enough effect in the signal ratio in the repeat runs, not every such curve was filed as active; the % refers to the signal ratio; also: series mostly up to about 77 µM)
In short: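 SBE-bla HEK293T cells plated overnight, then compound exposure for 5 h at 37 C. Beta-lactamase reporter read with LiveBLAzer B/G FRET substrate after 2 h at room temperature, fluorescence at 405 nm excitation, 460/530 nm emission.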

[3] = target: Thyrotropin-releasing hormone receptor (Homo sapiens) (UniProt P34981); assay: qHTS assay to identify small molecule agonists of the thyrotropin-releasing hormone receptor (TRHR) signaling pathway (AID 1346891; calls by dose curve; also: series mostly up to about 58 µM)
In short: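 HEK293 cells expressing TRHR plated 18 h at 37 C/5% CO2, calcium dye-loaded 2 h at 37 C, then compound added (agonist mode); kinetic calcium fluorescence read 3 min at 1 s intervals; 15 concentrations in triplicate.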

[4] = Human pregnane X receptor (PXR) small molecule agonists, qHTS cell viability counter screen (AID 1346977); also: nearly all actives have a fitted effect of over 50% in size
In short: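 PXR-Luc HepG2 cells (2,000/well, 5% charcoal-stripped FBS) preincubated 5 hr, then exposed to compounds 24 hr at 37 C. Viability read in the same wells by CellTiter-Fluor fluorescence, reagent added at 23 hr, 1 hr incubation.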

[5] = Caspase-3/7 induction in CHO-K1 cells by small molecules, qHTS cell viability counter screen (AID 1346979); also: nearly all actives have a fitted effect of over 35% in size; also: potency is read from the fitted curve at half-maximal effect
In short: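 Wild-type CHO-K1 cells (1,500/well) treated with compound after 5 h plating; after 16 h at 37C, viability read as CellTiter-Fluor fluorescence following 1 h reagent incubation, in the same wells as the caspase read.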

[6] = Caspase-3/7 induction in CHO-K1 cells by small molecules, qHTS assay (AID 1346980); also: nearly all actives have a fitted effect of over 15% in size
In short: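 Luminescent Caspase-Glo 3/7 read (30min, room temperature) quantified apoptosis induction. Cells were wild-type CHO-K1, treated with compound for 17hr at 37 C and 5% CO2.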

[7] = Caspase-3/7 induction in HepG2 cells by small molecules, qHTS cell viability counter screen (AID 1346981); also: series mostly up to about 92 µM; nearly all actives have a fitted effect of over 30% in size
In short: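 Steps: seed 2,000 HepG2 cells per well; incubate 5 hr at 37 C; pin-add compounds in DMSO; incubate 16 hr; add CellTiter-Fluor; after 1 hr at 37 C and 5% CO2, read fluorescence.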

[8] = target: Nuclear receptor subfamily 1 group I member 2 (Homo sapiens) (UniProt O75469); assay: Human pregnane X receptor (PXR) small molecule agonists, qHTS assay (AID 1346982); also: nearly all actives have a fitted effect of over 35% in size; also: potency is read from the fitted curve at half-maximal effect
In short: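 Agonist mode qHTS: PXR-Luc HepG2 cells plated 5 hr before DMSO-dissolved compounds were pinned in, cultured 24 hr at 37 C, 5% CO2; ONE-Glo luminescence readout.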

[9] = target: Cytochrome P450 2C19 (Homo sapiens) (UniProt P33261); assay: Cytochrome P450 Family 2 Subfamily C Member 19 (CYP2C19) small molecule antagonists: luciferase reporter qHTS assay (AID 1671197); also: nearly all actives have a fitted effect of over 65% in size; also: potency is read from the fitted curve at half-maximal effect; as to activity change, negative = inhibition: series mostly up to about 120 µM
In short: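 First, compounds are pinned into enzyme-substrate mix and held 10 min at room temperature. Second, NADPH regeneration solution is added and plates incubate 1 h at 37C. Third, detection reagent is added and luminescence read after 20 min.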

[10] = target: Cytochrome P450 2C9 (Homo sapiens) (UniProt P11712); assay: Cytochrome P450 Family 2 Subfamily C Member 9 (CYP2C9) small molecule antagonists: luciferase reporter qHTS assay (AID 1671198); also: nearly all actives have a fitted effect of over 50% in size; also: potency is read from the fitted curve at half-maximal effect; as to activity change, negative = inhibition: series mostly up to about 120 µM
In short: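 Enzyme-substrate mix preincubated with compound 10 min at room temperature; reaction started with NADPH regeneration solution, 1 h 37C. Luminescent luciferin product read after 20 min detection reagent.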

[11] = target: Cytochrome P450 1A2 (Homo sapiens) (UniProt P05177); assay: Cytochrome P450 Family 1 Subfamily A Member 2 (CYP1A2) small molecule antagonists: luciferase reporter qHTS assay (AID 1671199); also: nearly all actives have a fitted effect of over 50% in size; also: potency is read from the fitted curve at half-maximal effect; as to activity change, negative = inhibition: series mostly up to about 120 µM
In short: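 Inhibition of CYP1A2 conversion of proluciferin to luciferin, detected by luminescence. Reaction run 1 h at room temperature with NADPH regeneration after brief compound preincubation.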

[12] = target: Voltage-gated inwardly rectifying potassium channel KCNH2 (Homo sapiens) (UniProt Q12809); assay: Human Ether-a-go-go-Related Gene (hERG) channel small molecule antagonists: fluorescence cell-based qHTS assay (AID 1671200);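 also: hERG-expressing U2OS cells given a thallium stimulus after FluxOR II dye loading; series mostly up to about 77 µM; nearly all actives have a fitted effect of over 50% in size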
In short: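 hERG-U2OS cells plated overnight at 37 C, loaded with FluxOR II dye 1 h at RT in dark; after 10 min, thallium stimulus added. Fluorescence (480/540 nm) read kinetically for 2 min at 1 s intervals.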

[13] = target: Cytochrome P450 3A4 (Homo sapiens) (UniProt P08684); assay: Cytochrome P450 Family 3 Subfamily A Member 4 (CYP3A4) small molecule antagonists: luciferase reporter qHTS assay (AID 1671201)
In short: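 P450-Glo CYP3A4 luminescent assay: compounds preincubated 10 min at room temperature with enzyme and proluciferin substrate, NADPH regeneration added, 1 h room-temperature reaction, stopped with luciferin detection reagent; luminescence read after 20 min. Ketoconazole positive control.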

[14] = Caspase-3/7 induction in HepG2 cells by small molecules, qHTS assay (AID 1346978); also: nearly all actives have a fitted effect of over 15% in size
In short: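 Caspase-3/7 induction was measured by Caspase-Glo 3/7 luminescence (30 min, room temperature) after a 17 hr compound exposure of wild-type HepG2 cells seeded at 2,000 per well and pre-incubated 5 hr.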

[15] = target: Nuclear receptor subfamily 1 group I member 2 (Rattus norvegicus) (UniProt Q9R1A7); assay: Rat pregnane X receptor (rPXR) activation by small molecules, qHTS assay (AID 1346983); details: rPXR luciferase reporter cells, One-Glo luminescence, 24 h; max activation: stronger effect = higher value; also: nearly all actives have a fitted effect of over 20% in size
In short: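 Luminescent readout (One-Glo luciferase, 30 min room temperature) followed 24 hr compound treatment at 37 C of rPXR cells plated 2,000 per well and preincubated 5hr; qHTS format with compounds delivered in DMSO.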

[16] = target: Nuclear receptor subfamily 1 group I member 2 (Homo sapiens) (UniProt O75469); assay: CYP3A4 induction through human pregnane X receptor (PXR) by small molecules, qHTS assay (AID 1346984); also: nearly all actives have a fitted effect of over 40% in size
In short: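 Steps: seed DPX-2 cells, 5 hr at 37C; pin-transfer compounds; 24 hr at 37C; add Luciferin-IPA (3uM final), 3 hr at 37C; add One-Glo, 30 min RT; read luminescence.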

[17] = target: Nuclear receptor subfamily 1 group I member 2 (Homo sapiens) (UniProt O75469); assay: Human pregnane X receptor (PXR) activation by small molecules, qHTS assay (AID 1346985); also: nearly all actives have a fitted effect of over 40% in size
In short: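 DPX-2 cells (HepG2 co-transfected with a PXR response element and a CYP3A4-promoter luciferase construct) were seeded at 2,000 per well, rested 5 hr at 37C, then exposed to DMSO-dissolved compounds for 24 hr. Activation was read as luciferase luminescence.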

[18] = target: Cytochrome P450 2D6 (Homo sapiens) (UniProt P10635); assay: Cytochrome P450 Family 2 Subfamily D Member 6 (CYP2D6) small molecule antagonists: luciferase reporter qHTS assay (AID 1671196); also: nearly all actives have a fitted effect of over 50% in size; also: potency is read from the fitted curve at half-maximal effect; as to activity change, negative = inhibition: series mostly up to about 120 µM
In short: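 P450-Glo format: CYP2D6 converts a proluciferin substrate to luciferin in an NADPH-driven reaction lasting 1 h at room temperature. Light output, proportional to CYP2D6 activity, reflects interference by test chemicals.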

[19] = target: Thyrotropin-releasing hormone receptor (Homo sapiens) (UniProt P34981); assay: qHTS assay to identify small molecule antagonists of the thyrotropin-releasing hormone receptor (TRHR) signaling pathway (AID 1346877; active = well fitted inhibition curve with a large enough effect in the repeat runs, not every such curve was filed as active; also: series mostly up to about 51 µM)
In short: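 Cells (TRHR-HEK293) are plated and kept 18 h at 37 °C/5% CO2. A calcium-sensitive dye is added for 2 h, compound follows for 5 min at room temperature, and TRH is then given at 1 nM final.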
% is scaled to controls: 0 for no effect and ±100 for the full control effect.

Chain of Cytochrome P450 1A2 (Homo sapiens) (P05177 whole entry, looked up): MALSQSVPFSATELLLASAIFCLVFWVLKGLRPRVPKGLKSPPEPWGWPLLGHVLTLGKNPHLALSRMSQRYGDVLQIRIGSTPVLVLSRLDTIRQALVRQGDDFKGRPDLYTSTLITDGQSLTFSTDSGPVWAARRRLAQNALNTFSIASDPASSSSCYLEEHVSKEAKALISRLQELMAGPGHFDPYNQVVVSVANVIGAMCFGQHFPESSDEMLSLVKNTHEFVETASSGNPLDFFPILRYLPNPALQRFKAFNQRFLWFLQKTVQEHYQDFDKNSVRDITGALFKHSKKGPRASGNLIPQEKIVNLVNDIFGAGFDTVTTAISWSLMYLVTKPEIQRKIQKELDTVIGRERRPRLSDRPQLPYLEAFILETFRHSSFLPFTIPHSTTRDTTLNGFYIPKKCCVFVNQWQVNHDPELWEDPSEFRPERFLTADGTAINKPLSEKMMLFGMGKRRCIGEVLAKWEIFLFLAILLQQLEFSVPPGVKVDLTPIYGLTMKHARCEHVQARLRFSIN
Chain of Cytochrome P450 2C19 (Homo sapiens) (P33261 whole entry, looked up): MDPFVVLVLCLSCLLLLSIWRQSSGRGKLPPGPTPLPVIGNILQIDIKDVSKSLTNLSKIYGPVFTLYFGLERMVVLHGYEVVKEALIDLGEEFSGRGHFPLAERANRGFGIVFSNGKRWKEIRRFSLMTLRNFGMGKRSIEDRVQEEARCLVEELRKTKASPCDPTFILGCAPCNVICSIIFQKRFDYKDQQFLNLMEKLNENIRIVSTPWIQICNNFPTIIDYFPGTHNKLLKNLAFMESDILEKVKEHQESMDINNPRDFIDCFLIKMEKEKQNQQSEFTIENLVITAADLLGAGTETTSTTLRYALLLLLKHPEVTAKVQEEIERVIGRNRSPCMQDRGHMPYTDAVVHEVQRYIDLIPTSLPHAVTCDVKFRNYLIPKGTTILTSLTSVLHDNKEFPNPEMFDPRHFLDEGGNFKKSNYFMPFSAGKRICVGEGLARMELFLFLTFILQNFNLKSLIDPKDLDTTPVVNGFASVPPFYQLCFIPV
Chain of Voltage-gated inwardly rectifying potassium channel KCNH2 (Homo sapiens) (Q12809 whole entry, looked up): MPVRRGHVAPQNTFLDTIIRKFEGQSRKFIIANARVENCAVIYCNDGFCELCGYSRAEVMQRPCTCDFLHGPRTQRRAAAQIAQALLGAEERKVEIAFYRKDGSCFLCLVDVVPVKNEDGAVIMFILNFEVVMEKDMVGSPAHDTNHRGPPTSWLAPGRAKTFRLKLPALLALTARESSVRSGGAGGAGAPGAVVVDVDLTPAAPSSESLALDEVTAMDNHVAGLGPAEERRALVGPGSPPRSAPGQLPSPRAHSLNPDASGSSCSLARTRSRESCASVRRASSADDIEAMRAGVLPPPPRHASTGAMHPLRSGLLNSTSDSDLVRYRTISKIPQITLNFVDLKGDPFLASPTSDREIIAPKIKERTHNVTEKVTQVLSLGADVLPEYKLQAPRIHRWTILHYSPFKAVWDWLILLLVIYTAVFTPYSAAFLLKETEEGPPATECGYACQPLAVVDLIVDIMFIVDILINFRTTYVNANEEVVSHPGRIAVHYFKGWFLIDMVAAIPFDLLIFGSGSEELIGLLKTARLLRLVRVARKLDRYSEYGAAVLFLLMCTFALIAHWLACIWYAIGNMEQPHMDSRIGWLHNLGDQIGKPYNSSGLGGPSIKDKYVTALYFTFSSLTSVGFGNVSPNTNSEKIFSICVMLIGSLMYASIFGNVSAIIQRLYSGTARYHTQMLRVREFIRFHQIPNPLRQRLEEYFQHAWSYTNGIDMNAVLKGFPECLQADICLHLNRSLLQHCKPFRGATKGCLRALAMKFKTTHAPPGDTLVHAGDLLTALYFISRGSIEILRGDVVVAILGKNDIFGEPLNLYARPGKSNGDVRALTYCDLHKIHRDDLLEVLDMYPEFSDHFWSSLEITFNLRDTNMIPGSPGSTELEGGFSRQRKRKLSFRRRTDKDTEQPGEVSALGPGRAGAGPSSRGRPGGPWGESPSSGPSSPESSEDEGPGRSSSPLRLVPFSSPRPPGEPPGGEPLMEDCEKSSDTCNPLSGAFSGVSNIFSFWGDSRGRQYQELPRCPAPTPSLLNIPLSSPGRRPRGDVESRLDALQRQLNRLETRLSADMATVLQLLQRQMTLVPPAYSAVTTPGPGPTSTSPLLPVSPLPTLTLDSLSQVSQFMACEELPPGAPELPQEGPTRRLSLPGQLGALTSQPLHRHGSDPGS
Chain of Thyrotropin-releasing hormone receptor (Homo sapiens) (P34981 whole entry, looked up): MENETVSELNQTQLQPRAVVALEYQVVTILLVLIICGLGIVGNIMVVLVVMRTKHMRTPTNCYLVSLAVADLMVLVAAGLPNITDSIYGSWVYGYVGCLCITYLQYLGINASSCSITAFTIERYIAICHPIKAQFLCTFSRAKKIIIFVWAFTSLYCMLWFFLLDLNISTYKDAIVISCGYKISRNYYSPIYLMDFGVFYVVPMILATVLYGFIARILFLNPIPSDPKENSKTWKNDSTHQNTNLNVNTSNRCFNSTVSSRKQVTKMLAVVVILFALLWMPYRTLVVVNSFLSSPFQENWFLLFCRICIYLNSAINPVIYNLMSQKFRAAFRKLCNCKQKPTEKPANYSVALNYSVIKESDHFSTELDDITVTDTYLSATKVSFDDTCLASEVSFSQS
Chain of Cytochrome P450 3A4 (Homo sapiens) (P08684 whole entry, looked up): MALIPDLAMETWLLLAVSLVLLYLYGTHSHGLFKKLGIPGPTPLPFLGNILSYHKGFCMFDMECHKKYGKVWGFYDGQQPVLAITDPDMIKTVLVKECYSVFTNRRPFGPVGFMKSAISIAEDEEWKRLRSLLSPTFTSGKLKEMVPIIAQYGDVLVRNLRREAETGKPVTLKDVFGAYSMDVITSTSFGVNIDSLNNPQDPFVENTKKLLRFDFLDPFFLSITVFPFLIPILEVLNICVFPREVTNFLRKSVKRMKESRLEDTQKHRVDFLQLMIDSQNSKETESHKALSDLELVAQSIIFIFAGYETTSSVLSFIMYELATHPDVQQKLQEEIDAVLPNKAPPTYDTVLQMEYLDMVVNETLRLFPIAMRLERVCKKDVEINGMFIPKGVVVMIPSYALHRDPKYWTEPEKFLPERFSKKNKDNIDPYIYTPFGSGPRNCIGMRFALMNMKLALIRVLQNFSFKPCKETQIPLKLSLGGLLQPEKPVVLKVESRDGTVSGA
Chain of Cytochrome P450 2C9 (Homo sapiens) (P11712 whole entry, looked up): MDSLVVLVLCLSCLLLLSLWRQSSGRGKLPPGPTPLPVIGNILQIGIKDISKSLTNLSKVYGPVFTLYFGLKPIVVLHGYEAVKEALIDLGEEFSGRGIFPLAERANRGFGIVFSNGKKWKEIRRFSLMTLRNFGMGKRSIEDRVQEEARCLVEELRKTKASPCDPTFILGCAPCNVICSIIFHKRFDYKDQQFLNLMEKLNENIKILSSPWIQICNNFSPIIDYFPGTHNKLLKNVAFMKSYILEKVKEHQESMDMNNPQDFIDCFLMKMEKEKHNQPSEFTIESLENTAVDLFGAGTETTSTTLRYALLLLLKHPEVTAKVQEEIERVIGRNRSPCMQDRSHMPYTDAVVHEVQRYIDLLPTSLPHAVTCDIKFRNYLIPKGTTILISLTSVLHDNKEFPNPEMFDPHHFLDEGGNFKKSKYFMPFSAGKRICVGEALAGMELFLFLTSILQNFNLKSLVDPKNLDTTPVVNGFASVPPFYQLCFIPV
Chain of Cytochrome P450 2D6 (Homo sapiens) (P10635 whole entry, looked up): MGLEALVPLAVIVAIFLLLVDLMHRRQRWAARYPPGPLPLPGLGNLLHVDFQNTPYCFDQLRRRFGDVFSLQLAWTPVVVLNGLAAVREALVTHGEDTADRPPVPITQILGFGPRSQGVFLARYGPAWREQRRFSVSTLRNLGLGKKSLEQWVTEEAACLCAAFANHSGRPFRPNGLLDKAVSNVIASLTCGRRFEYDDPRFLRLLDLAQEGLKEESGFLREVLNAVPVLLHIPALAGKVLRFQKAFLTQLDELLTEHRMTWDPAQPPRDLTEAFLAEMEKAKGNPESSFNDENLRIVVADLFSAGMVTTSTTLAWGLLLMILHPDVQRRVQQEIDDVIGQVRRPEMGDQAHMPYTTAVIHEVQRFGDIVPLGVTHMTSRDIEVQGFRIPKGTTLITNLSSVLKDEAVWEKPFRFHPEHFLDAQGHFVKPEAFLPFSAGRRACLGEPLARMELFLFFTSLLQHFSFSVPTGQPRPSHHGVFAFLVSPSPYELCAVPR
Chain of Nuclear receptor subfamily 1 group I member 2 (Homo sapiens) (O75469 whole entry, looked up): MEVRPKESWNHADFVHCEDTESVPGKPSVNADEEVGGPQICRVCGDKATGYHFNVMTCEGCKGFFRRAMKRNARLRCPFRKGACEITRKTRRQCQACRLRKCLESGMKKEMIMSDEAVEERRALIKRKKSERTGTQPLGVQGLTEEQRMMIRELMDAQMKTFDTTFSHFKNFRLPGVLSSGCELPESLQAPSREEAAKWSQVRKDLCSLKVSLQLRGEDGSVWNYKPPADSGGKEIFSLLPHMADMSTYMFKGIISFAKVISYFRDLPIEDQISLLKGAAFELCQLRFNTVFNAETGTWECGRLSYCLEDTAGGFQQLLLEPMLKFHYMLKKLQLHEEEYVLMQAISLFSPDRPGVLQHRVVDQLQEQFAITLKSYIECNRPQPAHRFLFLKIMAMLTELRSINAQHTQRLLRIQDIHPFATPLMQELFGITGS
Chain of Nuclear receptor subfamily 1 group I member 2 (Rattus norvegicus) (Q9R1A7 whole entry, looked up): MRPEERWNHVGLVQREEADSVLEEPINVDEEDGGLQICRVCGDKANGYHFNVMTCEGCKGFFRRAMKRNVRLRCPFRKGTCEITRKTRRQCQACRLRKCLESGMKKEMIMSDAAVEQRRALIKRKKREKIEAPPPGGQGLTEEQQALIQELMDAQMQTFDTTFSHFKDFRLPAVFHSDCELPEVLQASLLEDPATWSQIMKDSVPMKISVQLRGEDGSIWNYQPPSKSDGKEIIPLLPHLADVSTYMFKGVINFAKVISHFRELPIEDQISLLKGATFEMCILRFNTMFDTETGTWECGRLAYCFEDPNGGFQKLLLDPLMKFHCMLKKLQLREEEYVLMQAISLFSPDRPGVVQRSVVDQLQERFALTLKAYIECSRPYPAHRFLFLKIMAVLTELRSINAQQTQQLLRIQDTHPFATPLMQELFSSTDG

Cc1ccc2cccnc2c1
active: Potency [11] 39.6 µM
inactive: outcome [1] | outcome [2] | Potency [3] | outcome [4] | Potency [5] | outcome [6] | outcome [7] | Potency [8] | Potency [9] | Potency [10] | Potency [12] | Potency [13]

CC(=O)Nc1ccc(OCCOCCOc2ccc(NC(C)=O)cc2)cc1
active: Potency [9] 17.4 µM | Potency [10] 5.49 µM
inactive: outcome [1] | outcome [2] | outcome [4] | outcome [14] | Potency [5] | outcome [6] | outcome [7] | Potency [8] | max activation [15] -0.187% | outcome [16] | outcome [17] | Potency [11] | Potency [12] | Potency [13]

Cc1nc2ccc(Cl)cc2[nH]1
inactive: outcome [1] | outcome [2] | Potency [3] | outcome [14] | outcome [6] | Potency [10] | Potency [12]
active: Potency [5] 17.2 µM | Potency [8] 12.2 µM | Potency [18] 31.7 µM | Potency [9] 39.8 µM | Potency [11] 2.82 µM

CN(C)CCc1c[nH]c2ccc(CS(=O)(=O)N3CCCC3)cc12
inactive: outcome [1] | outcome [2] | Potency [3] | outcome [4] | Potency [5] | outcome [6] | outcome [7] | Potency [8] | outcome [16] | outcome [17] | Potency [9] | Potency [10] | Potency [11] | Potency [12] | Potency [13]

COC(C)(C)CC(C)=O
inactive: outcome [1] | outcome [2] | outcome [19] | Potency [3] | outcome [4] | Potency [5] | outcome [6] | outcome [7] | Potency [8] | Potency [18] | Potency [11] | Potency [12] | Potency [13]

CCCCCCCCCCCCCCCC(=O)OC
inactive: activity change, negative = cytotoxicity [1] -0.944% [at 15.8 µM] | activation [2] 0.447% [at 15.8 µM] | activation [3] 1.74% [at 11.8 µM] | activity change, negative = cytotoxicity [4] 0.375% [at 19 µM] | caspase-3/7 activation [6] 1.1% [at 19 µM] | activity change, negative = cytotoxicity [7] -1.7% [at 19 µM] | activation [8] 4.26% [at 19 µM] | activity change, negative = inhibition [18] 1.63% [at 23.6 µM] | activity change, negative = inhibition [9] -1.98% [at 23.6 µM] | activity change, negative = inhibition [10] 2.75% [at 23.6 µM] | activity change, negative = inhibition [11] -2.98% [at 23.6 µM] | activity change, negative = inhibition [12] -9.56% [at 15.8 µM] | activity change, negative = inhibition [13] 2.42% [at 23.6 µM]

CCCCOCCCC
inactive: outcome [1] | outcome [2] | outcome [19] | Potency [3] | outcome [4] | outcome [6] | outcome [7] | Potency [8] | Potency [9] | Potency [10] | Potency [12] | Potency [13]

CCc1ccc(CC)cc1
inactive: outcome [1] | outcome [2] | Potency [3] | outcome [4] | Potency [5] | outcome [6] | outcome [7] | Potency [8] | Potency [18] | Potency [9] | Potency [10] | Potency [11] | Potency [12] | Potency [13]

COC(=O)c1c(C)cc(O)c(C)c1O
active: Potency [8] 61.1 µM | Potency [18] 31.7 µM | Potency [9] 7.96 µM | Potency [11] 0.252 µM
inactive: outcome [1] | outcome [2] | outcome [19] | Potency [3] | outcome [4] | outcome [6] | outcome [7] | Potency [12]

CC(=O)c1c(C)cc(C(C)(C)C)cc1C
inactive: outcome [1] | outcome [2] | outcome [19] | Potency [3] | outcome [4] | Potency [5] | outcome [6] | outcome [7] | Potency [8] | Potency [18] | Potency [12] | Potency [13]
active: Potency [9] 71 µM

CCN1CCN(C(=O)N[C@@H](C(=O)N[C@@H]2C(=O)N3[C@@H]2SC(C)(C)[C@H]3C(=O)O)c2ccccc2)C(=O)C1=O
inactive: outcome [1] | outcome [2] | outcome [19] | Potency [3] | outcome [4] | outcome [6] | outcome [7] | Potency [8] | Potency [18] | Potency [9] | Potency [10] | Potency [11] | Potency [13]

COCCCOc1cc(C[C@@H](C[C@H](N)[C@@H](O)C[C@H](C(=O)NCC(C)(C)C(N)=O)C(C)C)C(C)C)ccc1OC
inactive: outcome [1] | outcome [2] | outcome [19] | Potency [3] | outcome [4] | Potency [5] | outcome [6] | outcome [7] | Potency [8] | Potency [9] | Potency [10] | Potency [11] | Potency [12]

C[n+]1ccccc1/C=N/O
inactive: outcome [1] | outcome [2] | outcome [19] | Potency [3] | outcome [4] | outcome [6] | outcome [7] | Potency [8] | outcome [16] | outcome [17] | Potency [18] | Potency [9] | Potency [10] | Potency [11] | Potency [12] | Potency [13]
